The source of these data is PubChem BioAssay.

Assay [1] can be described thus: compound effects on lung adenocarcinoma cell viability – A549, calcein-AM fluorescence, 48 h, basal, profiling panel (AID 1162). Conditions: higher = more signal.
A short description of assay [2]: compound effects on differentiated 3T3-L1 adipocyte viability – cell-based, 3T3-L1 adipocytes, calcein-AM fluorescence, 48 h, basal, profiling panel (AID 1163). As to conditions: 3T3-L1 adipocytes viability, higher = more signal.
The nature of assay [3]: compound effects on hepatocellular carcinoma cell viability – HepG2, calcein-AM fluorescence, 48 h, basal, profiling panel (AID 1164). As to conditions: higher = more signal.
The nature of assay [4]: compound effects on multiple myeloma cell viability – MM1S, calcein-AM fluorescence, 48 h, basal, profiling panel (AID 1165). Conditions: higher = more signal.
Assay [5] can be described thus: calcein-AM signal in unstimulated myeloma cells – cell-based, calcein-AM fluorescence, 48 h, PK04 Diversity Set, profiling panel (AID 1166).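 Further: cells grown under basal conditions without added stimulus.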 Conditions: RPMI8226 myeloma viability, higher = more signal.
A short description of assay [6]: JC-1 mitochondrial signal, unstimulated HepG2 cells – cell-based, JC-1 fluorescence, 24 h, 100 nL compound, profiling panel (AID 1167). Conditions: HepG2 mitochondrial potential, higher = more signal.
Assay [7] can be described thus: JC-1 mitochondrial signal, unstimulated adipocytes – cell-based, JC-1 fluorescence, 3T3-L1 adipocytes, 24 h, 100 nL compound, profiling panel (AID 1168). Conditions: JC-1 mitochondrial fluorescence, higher = more signal, called active from +8 up or from −8 down.
Assay [8] can be described thus: JC-1 mitochondrial signal, unstimulated myeloma cells – cell-based, JC-1 fluorescence, RPMI8226, 24 h, 100 nL compound, profiling panel (AID 1169). As to conditions: JC-1 mitochondrial potential fluorescence, higher = more signal.
A short description of assay [9]: JC-1 mitochondrial signal, unstimulated MM1S myeloma – cell-based, JC-1 fluorescence, 24 h, 100 nL compound, profiling panel (AID 1170). As to conditions: MM1S mitochondrial potential, higher = more signal.
Assay [10] can be described thus: resazurin metabolic signal in A549 cells – cell-based, resazurin fluorescence, 24 h, PK04 Diversity Set, profiling panel (AID 1171). As to conditions: A549 viability, higher = more signal, called active from +8 up or from −8 down.

Active and inactive are the calls of the source.
Further: test concentration not given here.

As to `CC(C)Cc1ccc(CN2CC[C@@H](NC(=O)c3ccccc3)C2)cc1`, the z-score in assay [1] was 0.0665; in assay [2] it was -0.418; in assay [3], -0.179; in assay [4], -3.15; in assay [5] it was -2.77; in [6] it was -0.251. Further, the z-score in [7] is 0.343 (inactive); in [8], -0.442; in assay [9], -1.38; in assay [10], 0.247 (inactive).
As to `COC(=O)[C@@]1(Cc2ccc(F)cc2)[C@H]2c3cc(C(=O)N(C)C)n(Cc4cccc5ccccc45)c3C[C@H]2CN1C(=O)c1ccccc1`, the z-score in assay [1] is -0.994; in assay [2] it was -0.296; in assay [3], 0.156; in assay [4] it was -0.0591; in assay [5], -0.489; in assay [6], -0.0443. Further, the z-score is -2.25 (inactive) in assay [7], -0.207 in [8], -0.774 in assay [9] and 0.0731 (inactive) in [10].
`CCCCCN1CC=CC23O[C@@H]4/C=C\CCCOC(=O)C4[C@H]2C(=O)N(CCO)[C@@H]3C1=O` (stereo not given in full): the z-score in [1] is 0.415; in assay [2], 1.64; in assay [3], 0.0134; in assay [4] it was 1.59; in [5] it was 0.218; in [6], -0.242. Further, the z-score in assay [7] was -0.428 (inactive); in assay [8], 0.699; in [9], -0.307; in assay [10], -0.231 (inactive).
On to `Cc1cccc([C@H]2C[C@H]3C(Br)=C[C@@]2(CO)C(=O)[C@]32CO2)c1`, for which the z-score in assay [1] is -0.602; in [2], 0.0875; in assay [3], -0.729; in assay [4], -2.43; in assay [5], -0.551; in assay [6] it was -2.11. In addition, the z-score in assay [7] was -0.0495 (inactive); in [8] it was -0.0551; in assay [9], -0.876; in [10] it was 0.393 (inactive).
As to `C=C(C(=O)CC[C@@H](OC(=O)c1ccccc1-c1ccccc1C(=O)O)c1ccc(OCCO)cc1)C(C)C`, the z-score in assay [1] is -0.514; in assay [2] it was 0.517; in assay [3], 0.654; in assay [4], -3.22; in [5], -2.98; in assay [6], -0.556. The z-score in assay [7] was -1.2 (inactive); in assay [8] it was -0.787; in [9], -0.547; in assay [10], -0.0237 (inactive).
With `C=C(COC)C(=O)CC[C@@H](OC(=O)c1ccccc1-c1ccccc1C(=O)O)c1ccccc1OCCO`, the z-score was -0.184 in assay [1]; 0.615 in assay [2]; -0.248 in assay [3]; -3.31 in [4]; -3.75 in assay [5]; -1.13 in assay [6]. Further, the z-score in [7] was -0.305 (inactive); in [8], -0.88; in [9], -1.84; in assay [10], 0.393 (inactive).
For the molecule `C=CC[C@H](O)c1ccc(O)c2ccccc12`, the z-score in assay [1] is 0.902; in assay [2] it was -0.0385; in [3] it was -0.817; in assay [4], -2.84; in assay [5], -3.71; in [6], -2.13. Further, the z-score in assay [7] was 0.241 (inactive); in assay [8], -0.752; in assay [9], -1.71; in assay [10] it was -0.409 (inactive).
`C=CCC(OC(C)=O)[C@@H]1[C@@H](N(Cc2cccc3ccccc23)C(=O)c2ccc(C)cc2)c2cc(OCCCO)ccc2N1C(=O)Cc1ccc2ccccc2c1` (stereo not given in full): the z-score in assay [1] is 0.396; in [2], 1.05; in assay [3] it was 1.55; in assay [4], 0.83; in assay [5] it was 0.986; in assay [6], 3.54. The z-score in assay [7] was 0.598 (inactive); in assay [8], 0.152; in assay [9], -0.984; in assay [10], 0.433 (inactive).
Take `Cc1ccc(S[C@]2(C(=O)NCCN3CCOCC3)CC(=O)N(C(C)C)[C@@H]2c2ccc(CO)cc2I)cc1`: the z-score in assay [1] is 2.91; in assay [2], 0.557; in assay [3], 2.66; in assay [4] it was -2.39; in assay [5], -1.47; in assay [6], 1.64. Further, the z-score in assay [7] was 0.604 (inactive); in [8] it was -1.01; in assay [9], -0.635; in assay [10], -1.13 (inactive).
Take `CC(CO)N1C(=O)[C@@H]2[C@H]3C(=O)OCC=C[C@H]3OC23C=CCN(c2ccc4ccccc4c2)C(=O)[C@@H]13` (stereo not given in full): the z-score in [1] is 0.0456; in [2] it was 0.0291; in assay [3], -0.432; in assay [4], -0.496; in assay [5], -0.149; in assay [6], -0.626. The z-score in [7] was -0.654 (inactive); in assay [8] it was 0.109; in assay [9], 0.563; in [10] it was 0.873 (inactive).
With `CO[C@H]1O[C@H](CO)[C@@H](OC(=O)Nc2ccccc2)[C@@H]2OC(=O)[C@@H](Cc3ccccc3)C/C=C/C[C@H](Cc3ccccc3)C(=O)O[C@@H]12`, the z-score was -0.255 in assay [1]; -0.0852 in assay [2]; 0.297 in [3]; 0.36 in [4]; 0.335 in [5]; -0.502 in assay [6]. Also, the z-score in assay [7] was 2.28 (inactive); in assay [8], -0.532; in assay [9], -1.65; in assay [10] it was -0.869 (inactive).
For `CN(C)CCCCCCNC(=O)[C@@H]1C[C@@H]2C(=O)N[C@@H](CCCC[N+](C)(C)C)C(=O)N2[C@@H]1c1cccc(OCCO)c1`, the z-score in assay [1] was -0.188; in assay [2], -0.015; in assay [3], 0.413; in assay [4] it was 0.232; in assay [5] it was 0.799; in [6], 1.37. Further, the z-score in [7] was -0.225 (inactive); in assay [8] it was -0.567; in assay [9] it was 0.0992; in assay [10], -0.646 (inactive).
Take `CN(C)CCCCNC(=O)[C@H]1C[C@H]2C(=O)N[C@@H](CCCCN(C)C)C(=O)N2[C@H]1c1ccc(O)cc1`: the z-score in assay [1] was 0.897; in assay [2], 0.613; in assay [3], 0.218; in [4] it was 0.428; in [5], 1.26; in assay [6], 0.754. Besides, the z-score in [7] was 0.903 (inactive); in assay [8], -0.623; in assay [9], -0.379; in assay [10], 1.2 (inactive).
`C=CCOC(=O)[C@@H]1[C@H]2C(=O)O[C@H](c3ccccc3)[C@H](c3ccccc3)N2[C@H](c2ccc(OCCOC(=O)[C@H]3C[C@H]4C(=O)N[C@@H](CCCCN(C)C)C(=O)N4[C@H]3c3cccc(OCCO)c3)cc2)[C@@]12C(=O)Nc1ccccc12`: the z-score is -0.555 in assay [1]; -0.453 in [2]; -0.113 in [3]; 0.293 in assay [4]; -2.17 in assay [5]; -1.29 in assay [6]. Besides, the z-score in [7] was -0.5 (inactive); in assay [8], -0.928; in assay [9], -0.689; in assay [10], 0.64 (inactive).
For `CCOC(=O)C[C@H]1[C@H](OC(=O)c2ccc(-c3ccccc3)cc2)[C@@H](NC(=O)C2CCCCC2)c2cc(OCCCO)ccc2N1C(=O)Cc1ccc(OC)cc1`, the z-score was -0.869 in assay [1]; 0.0396 in [2]; -0.216 in [3]; -0.581 in assay [4]; -0.938 in assay [5]; 0.801 in assay [6]. Besides, the z-score was -0.199 (inactive) in assay [7], 0.823 in assay [8], 0.488 in assay [9] and -0.0129 (inactive) in assay [10].
Consider `COc1ccc(CCNC(=O)[C@@H]2c3ccccc3C(=O)N(Cc3cc(F)cc(C(F)(F)F)c3)[C@H]2c2ccc(CO)cc2)cc1`, for which the z-score in assay [1] was 2.41; in assay [2], 1.33; in [3], 0.492; in assay [4], -0.696; in [5], 0.36; in [6], 1.98. The z-score was 0.17 (inactive) in assay [7], -0.455 in assay [8], 0.558 in [9] and 1.3 (inactive) in assay [10].
Consider `CC(C)N1CC=CC23O[C@@H]4/C=C\CCCOC(=O)C4[C@H]2C(=O)N(C(C)CO)[C@@H]3C1=O` (stereo not given in full), for which the z-score is 0.0513 in assay [1]; 0.512 in assay [2]; -0.145 in assay [3]; 0.967 in assay [4]; 0.629 in [5]; 0.412 in assay [6]. The z-score in assay [7] is -1.54 (inactive); in [8], 0.0317; in assay [9], -1.08; in assay [10], 0.753 (inactive).
Consider `C[C@]1(C(=O)NCC(F)(F)F)c2ccccc2C(=O)N(Cc2cc(C(F)(F)F)cc(C(F)(F)F)c2)[C@H]1c1ccc(CO)cc1`, for which the z-score was 1.82 in [1]; 0.441 in [2]; 1.51 in assay [3]; 0.24 in assay [4]; 1.11 in assay [5]; 1.23 in assay [6]. Also, the z-score is 0.436 (inactive) in assay [7], 0.412 in assay [8], 0.0741 in [9] and 0.476 (inactive) in assay [10].
Turning to `COc1cc(Cc2cc3c(c(-c4ccccc4)n2)[Si](C(C)C)(C(C)C)OC3)cc(OC)c1OC`, the z-score in assay [1] is 0.24; in assay [2], 0.609; in assay [3] it was -0.305; in [4], -0.537; in assay [5], -0.189; in assay [6] it was -0.591. The z-score is 0.323 (inactive) in assay [7], 0.138 in assay [8], 0.382 in assay [9] and 0.534 (inactive) in assay [10].
For `O=C1C[C@@](C(=O)NCC(F)(F)F)(c2ccc([N+](=O)[O-])cc2)[C@@H](c2ccc(CO)cc2I)N1CC12CC3CC(CC(C3)C1)C2`, the z-score was -2.05 in [1]; 0.463 in [2]; -5.2 in assay [3]; -3.84 in assay [4]; -4.03 in assay [5]; -0.436 in assay [6]. Further, the z-score is 2.16 (inactive) in assay [7], -0.9 in assay [8], -2.17 in [9] and -3.86 (inactive) in assay [10].
As for `COc1ccc([Si](C)(C)[C@@H]2[C@@H](CC(=O)N3CCC[C@H]3CO)O[C@]3(C(=O)N(Cc4cccc(N5C(=O)c6cccc7cccc5c67)c4)c4ccccc43)[C@H]2C)cc1`, the z-score was -1.07 in [1]; 1.29 in assay [2]; -3.23 in assay [3]; -2.44 in assay [4]; -4.33 in assay [5]; -0.907 in assay [6]. Besides, the z-score in [7] is 0.522 (inactive); in assay [8], -1.05; in [9] it was -1.01; in [10], -1.53 (inactive).
Take `CCCC1(C(=O)OC)C=C2C(=C(C(C)C)C(=O)C2C)CN1` (stereo not given): the z-score was -1.47 in assay [1]; 0.273 in assay [2]; -0.0319 in assay [3]; 0.313 in [4]; -0.316 in [5]; -1.45 in assay [6]. For the same molecule, the z-score in assay [7] was -1.43 (inactive); in assay [8], -0.613; in [9], -0.458; in [10], -0.898 (inactive).
